The results in this text go back to PubChem BioAssay (NCI).

This is part of a sample that, as a whole, favours compounds with a hit. Of some 83,000 tested, about 20% had one in any assay.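 Each cell line was grown in a 96-well plate and treated with one concentration of compound for 48 hours. Values below 10 were considered active.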 A number with no mark means an inactive call. The source made the active and inactive calls.

Some test systems named below: DU-145 prostate; K-562 leukemia; MALME-3M melanoma; MDA-MB-231 breast; RXF 393 renal; SF-268 CNS; SF-295 CNS; SF-539 CNS; UACC-257 melanoma; M14 melanoma.
What all share (test): NCI-60 one-dose screen, 48 h (100 = growth as untreated, 0 = no growth, -100 = all killed)
What all share (settings): 10 µM unless noted

In the case of `CCOC(=O)Cc1cnn(C)c1NC(=O)c1ccc(Cl)cc1NC(C)=O`, the growth with DU-145 prostate was 110%; in the experiment with K-562 leukemia, 103%; in the experiment with MALME-3M melanoma, 105%; in the experiment on MDA-MB-231 breast, 112%; in the experiment with RXF 393 renal, 115%; with SF-268 CNS, 98.7%. Moreover, the growth is 101% in the experiment with SF-295 CNS, 101% with SF-539 CNS, 105% with UACC-257 melanoma and 101% in the experiment with M14 melanoma.

With `Nc1c(C(=O)Nc2ccccc2)sc2nc3c(cc12)CN(CCc1ccccc1)CC3`, the growth with DU-145 prostate is 98.3%; in the experiment with K-562 leukemia, 82.2%; in the experiment on MALME-3M melanoma, 95.7%; in the experiment on MDA-MB-231 breast, 90.4%; in the experiment with RXF 393 renal, 121%; with SF-268 CNS, 93.2%. Moreover, the growth in the experiment with SF-295 CNS is 103%; in the experiment on SF-539 CNS, 95.3%; in the experiment with UACC-257 melanoma it was 110%; in the experiment with M14 melanoma, 108%.

In the case of `c1ccc(Sc2ncnc3ccccc23)cc1`, the growth is 89.3% with DU-145 prostate; 71.4% in the experiment on K-562 leukemia; 64.1% in the experiment on MALME-3M melanoma; 93% in the experiment with MDA-MB-231 breast; 83.1% in the experiment with RXF 393 renal; 70% with SF-268 CNS. Also, the growth in the experiment on SF-295 CNS was 93.7%; in the experiment with SF-539 CNS it was 89%; in the experiment with UACC-257 melanoma, 70.5%; in the experiment with M14 melanoma it was 71%.

With `O=c1c2c3c(sc2n2c(CCl)nnc2n1Cc1ccccc1)CCCC3`, the growth was -11.9% (active) in the experiment with DU-145 prostate; -65.2% (active) in the experiment with K-562 leukemia; -71.4% (active) in the experiment with MALME-3M melanoma; -60.2% (active) with MDA-MB-231 breast; -39.1% (active) with RXF 393 renal; -59.2% (active) in the experiment with SF-268 CNS. Further, the growth in the experiment on SF-295 CNS is 126%; in the experiment with SF-539 CNS, -85.5% (active); with UACC-257 melanoma, -53.6% (active); with M14 melanoma, -49.9% (active).

On to `CCOC(=O)c1cnc2cc(Cl)c(F)cc2c1Nc1cccc(NS(C)(=O)=O)c1`, for which the growth in the experiment with DU-145 prostate was 101%; with K-562 leukemia it was 91.4%; in the experiment on MALME-3M melanoma it was 112%; in the experiment on MDA-MB-231 breast, 80.6%; with RXF 393 renal, 89.3%; with SF-268 CNS, 90.1%. Further, the growth in the experiment with SF-295 CNS is 93.7%; with SF-539 CNS, 89.2%; with UACC-257 melanoma, 118%; with M14 melanoma, 113%.

As for `CC1=C(C)C(=O)OC([C@](C)(O)[C@]2(O)CC[C@@]3(O)[C@@H]4C[C@H]5O[C@]56CC=CC(=O)[C@]6(C)[C@H]4CC[C@]23COC(=O)c2ccc(C)o2)C1` (stereo not given in full), the growth in the experiment on DU-145 prostate is -92.1% (active); in the experiment on K-562 leukemia, 1.46% (active); in the experiment with MALME-3M melanoma it was -85% (active); with MDA-MB-231 breast it was -54.8% (active); in the experiment with RXF 393 renal, -88.8% (active); in the experiment with SF-268 CNS, -55.8% (active). Also, the growth with SF-295 CNS is -24.5% (active); in the experiment on SF-539 CNS it was -91.2% (active); with UACC-257 melanoma, -58.7% (active); in the experiment on M14 melanoma, -0.794% (active).

Turning to `CCC(=O)Oc1ccc(/C(=C(\C)c2ccccc2)c2ccc(OCCN(CC)CC)cc2)cc1`, the growth in the experiment with DU-145 prostate was 102%; with K-562 leukemia, 23%; in the experiment with MALME-3M melanoma, 80.3%; in the experiment with MDA-MB-231 breast, 89.7%; with RXF 393 renal it was 93.4%; with SF-268 CNS, 85.5%. Further, the growth in the experiment with SF-295 CNS was 95.2%; in the experiment with SF-539 CNS, 76.9%; in the experiment on UACC-257 melanoma, 87.4%; in the experiment on M14 melanoma, 69%.

On to `Cc1ccc(/C=C2\Oc3cc(OCC(=O)c4ccc(Cl)cc4)ccc3C2=O)cc1`, for which the growth with DU-145 prostate was 112%; in the experiment on K-562 leukemia, 95.2%; in the experiment with MALME-3M melanoma it was 90%; with MDA-MB-231 breast, 107%; with RXF 393 renal, 99.5%; with SF-268 CNS it was 119%. Also, the growth in the experiment with SF-295 CNS was 114%; in the experiment on SF-539 CNS it was 103%; in the experiment on UACC-257 melanoma it was 98.1%; with M14 melanoma, 102%.

Consider `O=[N+]([O-])c1cccc(-c2nc3sccn3c2-c2ccnc(NCCNS(=O)(=O)c3ccc(C(F)(F)F)cc3)n2)c1`, for which the growth with DU-145 prostate is 48.5%; with K-562 leukemia, 21.8%; in the experiment with MALME-3M melanoma it was 41.1%; in the experiment on MDA-MB-231 breast, 60.2%; with RXF 393 renal it was 56%; with SF-268 CNS, 39.8%. For the same compound, the growth in the experiment on SF-295 CNS is 37.4%; in the experiment with SF-539 CNS it was 74.5%; with UACC-257 melanoma, 49.1%; with M14 melanoma it was 37.8%.

On to `Cc1ccc2c(c1)C(=O)c1c-2c(OCCCN(C)C)nc2ccccc12`, for which the growth in the experiment with DU-145 prostate is 34.3%; with K-562 leukemia, -59.4% (active); in the experiment with MALME-3M melanoma, -71.7% (active); in the experiment on MDA-MB-231 breast, -22.7% (active); with RXF 393 renal, 30.1%; with SF-268 CNS, 30.8%. Besides, the growth with SF-295 CNS is 60%; with SF-539 CNS, 14.4%; in the experiment on UACC-257 melanoma it was 69.5%; in the experiment on M14 melanoma, -82.2% (active).

Regarding `O=C1C2CC=CCC2C(=O)N1CNc1ccc(Cl)cc1` (stereo not given), the growth was 106% with DU-145 prostate; 84.6% in the experiment on K-562 leukemia; 87.6% in the experiment on MALME-3M melanoma; 92.8% in the experiment on MDA-MB-231 breast; 92% with RXF 393 renal; 96.9% with SF-268 CNS. Besides, the growth was 106% in the experiment on SF-295 CNS, 86.5% with SF-539 CNS, 101% in the experiment with UACC-257 melanoma and 94.2% in the experiment with M14 melanoma.

Regarding `CC[C@H](CO)Nc1nc(NCc2ccccc2)n2ncc(C(C)C)c2n1`, the growth in the experiment on DU-145 prostate was 7.53% (active); with K-562 leukemia it was 2.92% (active); with MALME-3M melanoma, -17% (active); in the experiment with MDA-MB-231 breast, 8.97% (active); in the experiment with RXF 393 renal, -13.9% (active); with SF-268 CNS, 5.86% (active). Moreover, the growth is 0.519% (active) in the experiment on SF-295 CNS, -46% (active) in the experiment on SF-539 CNS, 24.2% in the experiment on UACC-257 melanoma and 8.94% (active) with M14 melanoma.

For the compound `CC#CC#Cc1cccc(=O)o1`, the growth is 100% in the experiment with DU-145 prostate; 73.8% with K-562 leukemia; 78.9% with MALME-3M melanoma; 45% in the experiment with MDA-MB-231 breast; 47.3% with RXF 393 renal; 50.4% with SF-268 CNS. Further, the growth in the experiment with SF-295 CNS is 96.1%; in the experiment with SF-539 CNS it was 76.4%; in the experiment on UACC-257 melanoma, 72.6%; in the experiment on M14 melanoma, 74.9%.
